# According to PubChem BioAssay AID686979 (National Center for Advancing Translational Sciences (NCATS), 2013):
# Out of some 420,000 compounds screened, about 50,000 (12%) were called active. About 26% were inconclusive and are not listed. Calls follow the shape of the dose curve; as a rule, active = well fitted inhibition curve with a large enough effect; inconclusive = small, poorly fitted or top-dose-only effect; inactive = flat fitted curve, though single readings scatter. What follows is part of a selection rich in actives, with near analogues and random picks from the rest. Where a call stands in place of a potency, no number is given.
# Test: qHTS for Inhibitors of human tyrosyl-DNA phosphodiesterase 1 (TDP1): qHTS in cells in presence of CPT; also: nearly all actives have a fitted effect of over 55% in size
# Details: chicken DT40 Tdp1-/-;hTDP1 cells + 20 nM CPT, ATP luminescence, 48 h; series mostly up to 46.2 µM
# Summary of the method: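 Cell growth measured by CellTiter-Glo luminescence after a minimum 48 h, 37 C compound exposure with 20 nM CPT in Tdp1-knockout DT40 cells stably expressing hTDP1, seeded 400/well; qHTS titration format.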
# Potency is read from the fitted curve at half-maximal effect.
SMILES,Potency,"activity change, negative = growth inhibition"
CCOC(=O)C1CCN(S(=O)(=O)c2ccc3c(c2)N(C)C(=O)CC(=O)N3C)CC1,inactive,–
Cc1ccc(NC(=O)CN2CCc3ccccc3C2)cc1,inactive,–
Cc1cccc2sc(N(CCCN(C)C)C(=O)CCS(=O)(=O)c3ccccc3)nc12,1.84 µM (active),–
Cc1cc(C)c2c(n1)sc1c(=O)n(-c3ccccc3)c(=O)[nH]c12,inactive,–
CCCCNC(=O)c1ccc(-n2c(=S)[nH]c3ccccc3c2=O)cc1,inactive,–
Cc1ccc(NC(=O)Cn2cccc2C2=NC(c3ccccc3)CO2)c(C)c1 (stereo unspecified),inactive,–
Cc1n[nH]c(=O)n1-c1ccc(C(C)C)cc1,inactive,–
CNC(=O)c1sc(NCc2ccccc2OC)nc1C,inactive,–
COc1cccc(-n2nc(C(=O)N3CCN(Cc4ccccc4)CC3)c3ccccc3c2=O)c1,20.6 µM (active),–
CC(=O)c1nn(-c2cccc(C(F)(F)F)c2)c(=O)[nH]c1=O,inactive,–
CCCN(Cc1cc2cccc(C)c2[nH]c1=O)S(C)(=O)=O,inactive,–
Cc1ccc(NC(=O)c2ccccn2)cc1S(=O)(=O)N1CCOCC1,inactive,–
CCc1ccc2oc(-c3ccc(NC(=O)c4cc5ccccc5o4)cc3)nc2c1,inactive,–
O=C(Nc1cccc(F)c1)c1cc(-c2ccco2)nc2ccccc12,inactive,–
O=C(N/N=C/c1c(Cl)[nH]c2ccccc12)c1sc2ccccc2c1Cl,23.1 µM (active),–
c1ccc(Nc2nc(N3CCOCC3)c3ccccc3n2)cc1,20.6 µM (active),–
Cc1oc2ccc(O)c(CN3CCOCC3)c2c1C(=O)Nc1cccc(Cl)c1C,11.6 µM (active),–
CCC1CCCCN1C(=S)NC(=O)c1ccco1 (stereo unspecified),inactive,–
O=Cc1c(Nc2ccccc2Cl)nc2ccccn2c1=O,inactive,–
COc1ccc(CNS(=O)(=O)c2cc3c4c(c2)CCN4C(=O)CC3)cc1,inactive,–
Cc1ccc(C)c(OCCC(=O)OCC(=O)N2CCN(c3ccccc3)CC2)c1,inactive,–
CN1CCN(c2ncc3c(n2)CC(c2ccccc2F)CC3=O)CC1 (stereo unspecified),inactive,–

SMILES,Potency,"activity change, negative = growth inhibition"
COc1ccccc1C(=O)Nn1c(-c2cccs2)nc2ccccc2c1=O,18.4 µM (active),–
O=C(C[n+]1cc(-c2ccc(Cl)c(Cl)c2)n2c1CCC2)c1cccs1,10.3 µM (active),–
O=C(Cn1cnc2c(oc3ccccc32)c1=O)Nc1ccc(OC(F)(F)F)cc1,inactive,–
N#CCc1ccc(OC(=O)c2cccnc2)cc1,inactive,–
COC(=O)c1c(C)[nH]c(C(=O)NCCc2ccc(S(N)(=O)=O)cc2)c1C,inactive,–
Cc1cccc(-c2ncc(CN3CCC(CO)(CCCc4ccccc4)CC3)cn2)c1,23.1 µM (active),–
Cn1c(=O)c2ccccc2n(CC(=O)Nc2ccc3c(c2)OCCO3)c1=O,inactive,–
O=C(NC(=O)c1ccccc1N1CCCCC1)Nc1ccc(Br)cc1,inactive,–
CCOc1cc(C(C(=O)NCC2CCCO2)N(C(=O)Cn2nnc3ccccc32)c2cccc(OC)c2)ccc1O (stereo unspecified),inactive,–
Cc1cccc(NC(=O)CN2C(=O)c3ccccc3C2=O)c1C,inactive,–
CCOC(=O)CSc1nc(N2CCOCC2)c2c(c1C#N)CC(C(C)C)OC2 (stereo unspecified),inactive,–
O=C(O)CC/C(=N\NC(=O)c1ccc(F)cc1)c1ccc(Br)cc1,inactive,–
COc1ccc(NS(=O)(=O)c2cccc3nsnc23)cc1Cl,inactive,–
O=C1NC(=O)C(CCc2ccccc2)(c2ccccc2)N1 (stereo unspecified),inactive,–
COc1cccc(CNC(=O)c2cccnc2Sc2ccc(Cl)cc2)c1,inactive,–
CCN(Cc1ccncc1)C(=S)Nc1ccccc1C,inactive,–
COc1ccc(C(O)C(O)(C(=O)OC(C)C)c2ccc(C)cc2)cc1 (stereo unspecified),inactive,–
Cc1cc(C)c(-c2c(O)c3ccccc3n(C)c2=O)c(C)c1,inactive,–
CCc1cccc(NC(=O)C2CCCN(S(=O)(=O)c3ccc4[nH]c(=O)ccc4c3)C2)c1 (stereo unspecified),inactive,–
O=C(CN1CCN(S(=O)(=O)c2ccc(Cl)s2)CC1)N1CCCCC1,inactive,–
CC12CCC(C(=O)N(c3cccc(Cl)c3)C1=O)C2(C)C (stereo unspecified),inactive,–
CCOc1ccc(CCNC(=O)CSc2cc(=O)n(C)c3ccc(Cl)cc23)cc1OCC,18.4 µM (active),–

SMILES,Potency,"activity change, negative = growth inhibition"
CCCCNCCS(=O)(=O)NCc1ccccc1,inactive,–
Cc1ccc(C(=O)NCC(=O)OCC(=O)NC2CCCCCCC2)cc1,inactive,–
CSc1nnc(NC(=O)c2nc(S(=O)(=O)Cc3ccc(C)cc3)ncc2Cl)s1,6.51 µM (active),–
Cc1nnc(SCC(=O)N/N=C/c2cn(-c3ccccc3)nc2-c2ccc(F)cc2)n1-c1ccccc1,inactive,–
C=CCc1ccc(OCC(O)CN2CCN(Cc3ccccc3)CC2)c(OC)c1 (stereo unspecified),inactive,–
Cc1cccc(C(=O)Nc2nnc(S(=O)(=O)N3CCCCCC3)s2)c1,inactive,–
CCn1c(C(O)c2cc(OC)ccc2OC)nc2ccccc21 (stereo unspecified),inactive,–
O=C(Nn1cnc2ccccc2c1=O)c1ccccc1,inactive,–
COC(CNC(=O)c1ccc2c(c1)ncn2-c1cc(C)cc(C)c1)OC,inactive,–
COc1ccc(NC(=O)NN2CCN(C)CC2)c(OC)c1,inactive,–
O=C(N/N=C/c1ccc(Cl)c(Cl)c1)c1ccc2nc[nH]c2c1,inactive,–
NC(=O)C1=C[C@H](c2csc3ccccc23)C[C@H](OCc2ccc(CO)cc2)O1,14.6 µM (active),–
COc1ccc(Br)cc1/C=N/Nc1ccc(Cl)c(C(=O)O)c1,inactive,–
CCC(C)[C@H]1COCCS(=O)(=O)N1Cc1ccc(C)cc1 (stereo partly specified),inactive,–
COc1ccc(CCNc2ncnc3sc(C(=O)N4CCCC4)c(C)c23)cc1OC,–,3.59% [at 9.04 µM] (inactive)
CC(=O)c1ccc(NC(c2ccc(F)cc2)c2nnc(-c3ccccc3)o2)cc1 (stereo unspecified),9.2 µM (active),–
C[C@H]1CN([C@@H](C)CO)S(=O)(=O)c2ccc(-c3cccc(F)c3)cc2O[C@@H]1CN(C)C,inactive,–
N=C1C(c2nc3ccccc3[nH]2)=C(O)CN1NC(=O)c1c[nH]c2ccccc12,inactive,–
Cn1cnc(S(=O)(=O)N2C[C@@H](O)COC[C@@H]3O[C@H](CC(=O)NC4CCC4)CC[C@H]32)c1,inactive,–
COC(=O)C1NN=C(C(=O)c2ccc(Br)cc2)C1c1cccc(Br)c1 (stereo unspecified),inactive,–
COc1ccc(Sc2nc(-c3ccccc3)ncc2OC)cc1,inactive,–
N[C@@H](Cc1ccccc1)C(=O)N1CCC(C(=O)NCC(=O)Nc2ccc(F)cc2)CC1,inactive,–
